# Measurements: ChEMBL document CHEMBL3433997, “St. Jude Leishmania screening dataset” (2016)
# Columns and labels:
# Format in all cases: functional
# [1] = molecular target: Solute carrier family 2, facilitated glucose transporter member 1 (Homo sapiens) (UniProt P11166); assay: ST_JUDE_LEISH: Cytotoxicity at 2uM final concentration against transgenic Leishmania Mexicana promastigotes LmGLUT1 that are glucose transport deficient and complemented with the human glucose transporter GLUT1. Activity is measured by DNA content using SYBR green in vitro
# [2] = molecular target: Hexose transporter 1 (Plasmodium falciparum) (UniProt O97467); assay: ST_JUDE_LEISH: Cytotoxicity at 2uM final concentration against transgenic Leishmania Mexicana promastigotes LmPfHT that are glucose transport deficient and complemented with the Plasmodium falciparum hexose transporter. Activity is measured by DNA content using SYBR green in vitro
# [3] = molecular target: Glucose transporter (Leishmania mexicana) (UniProt O61059); assay: ST_JUDE_LEISH: Cytotoxicity at 2uM final concentration against transgenic Leishmania Mexicana promastigotes LmGT2 that are glucose transport deficient and complemented with the L. Mexicana glucose transporter 2. Activity is measured by DNA content using SYBR green in vitro
# Solute carrier family 2, facilitated glucose transporter member 1 (Homo sapiens), sequence (P11166 whole entry): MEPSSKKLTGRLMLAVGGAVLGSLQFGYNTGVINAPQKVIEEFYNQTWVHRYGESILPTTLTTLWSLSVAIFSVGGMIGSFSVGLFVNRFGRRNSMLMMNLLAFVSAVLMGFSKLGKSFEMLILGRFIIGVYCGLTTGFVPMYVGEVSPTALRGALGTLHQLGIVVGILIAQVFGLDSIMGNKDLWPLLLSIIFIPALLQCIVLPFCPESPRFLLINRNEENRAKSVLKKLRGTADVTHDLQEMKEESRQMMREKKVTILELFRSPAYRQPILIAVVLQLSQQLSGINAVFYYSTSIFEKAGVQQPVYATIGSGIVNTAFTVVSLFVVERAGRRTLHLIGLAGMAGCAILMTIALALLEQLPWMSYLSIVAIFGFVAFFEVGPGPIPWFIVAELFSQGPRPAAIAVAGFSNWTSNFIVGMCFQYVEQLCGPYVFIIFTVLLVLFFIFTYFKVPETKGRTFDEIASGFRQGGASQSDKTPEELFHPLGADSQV
Structure (SMILES),inhibition [1] [%],inhibition [2] [%],inhibition [3] [%]
Cc1c2c(nn1-c1ccccc1)C(c1ccccc1)N(c1ccccc1)C2=O (stereo not drawn),-0.43,0.43,0.75
CC[C@H](C)CNC(=O)c1ccnc(-c2cccc(CN3CCC(N4CCCC4)CC3)c2)c1,0.78,-0.95,0.7
COc1ccc2ncc(F)c([C@H](O)CN3CCC(NCc4ccc5c(c4)NC(=O)CO5)CC3)c2c1,1.17,0.49,1.56
CCCCCCn1c(Sc2ccc(C#N)c([N+](=O)[O-])c2)nnc1-c1ccc(N(C)C)cc1,17.6,16.1,15.3
CCc1ccc2nc(-c3ccc(F)cc3)nc(SCC(=O)Nc3sc(C)c(C)c3C#N)c2c1,5.67,7.28,5.07
CN1CCC(N2CCN(c3ccc4c(=O)nc(CCc5cccc(F)c5F)n(CC(=O)N(C)Cc5ccc(-c6ccc(C(F)(F)F)cc6)cc5)c4n3)CC2)CC1,-0.12,0.33,6.67
COc1ccccc1NC(=O)Nc1cccc(-c2ccc(-c3nc4cc(C(F)(F)F)ccc4[nH]3)cc2)c1,2.16,2.07,0.72
Cc1ccc(C)c(S(=O)(=O)NCC2CCN(Cc3ccc(O)cc3)CC2)c1,41.3,7.78,-2.61
COc1ccccc1/C=C/C(=O)N(C)C1CCN(CCCCCNC(=O)/C=C/c2ccc(Cl)c(Cl)c2)C1 (stereo not drawn),1.67,1.04,0.34
COc1cccc(C(=O)C2CC2CN(C)CCC(O)c2ccc(Cl)c(Cl)c2)c1 (stereo not drawn),3.35,3.48,4.04
COc1cc2nccc(Nc3cc(C)cc(O)c3)c2cc1OC,2.64,3.99,0.8
